Data on 40 sequences can be found in the OligoGym collection.
Note: reference of the scale not given here.

In the first assay the target is ALAD. Description: pooled miR-30 sensor sort-seq; sequence = guide strand. To be noted: shRNA.
Take TTTAAAGTTCTAGTTCTTGGGC: the sensor-assay potency score (higher = more potent) was -0.0518.

Take ATGTCATCAGGAACATCCGTGA: the sensor-assay potency score (higher = more potent) was -0.798.

Consider TAGGCTGTATGTCATCAGGAAC, for which the sensor-assay potency score (higher = more potent) is -1.11.

On to TAGGTGATGATGATGTCAGCAC, for which the sensor-assay potency score (higher = more potent) was found to be 0.277.

For the sequence TAGTGGGTGGAAGTAGCCGCTG, the sensor-assay potency score (higher = more potent) is -1.31.

AAATTTGGCACTGTAGCTCATC had a sensor-assay potency score (higher = more potent) of -0.696.

In turn, TCGTCCTTGGGAACTCTGCTGG registered a sensor-assay potency score (higher = more potent) of -1.05.

Regarding TTTGGTTTTCACTTGTCTGAGG, the sensor-assay potency score (higher = more potent) was -0.0275.

In the case of TCCTTGGGAACTCTGCTGGGGA, the sensor-assay potency score (higher = more potent) is -1.34.

TGGATTGCCTCAATAGCTGGGG returned a sensor-assay potency score (higher = more potent) of -0.361.

Sequence TTGACTTAGCTGCATCCCGGAA gave a sensor-assay potency score (higher = more potent) of -1.25.

Turning to ATGTCAGCACCTGCTCTGCGGA, the sensor-assay potency score (higher = more potent) is -1.76.

In the case of AAGCTGGGCTTGACTTAGCTGC, the sensor-assay potency score (higher = more potent) was -1.16.

A further assay addresses ALDH1A1. The assay is described as above. As to conditions: shRNA.
The sequence TGTCTTTGGTAAACACTCCTGC displayed a sensor-assay potency score (higher = more potent) of 0.136.

Sequence TATATTAGTGACTGTAAGGAGA yielded a sensor-assay potency score (higher = more potent) of -0.658.

As to TAACATTAGAGAACACTGTGGG, the sensor-assay potency score (higher = more potent) is 0.962.

TGTAACATTAGAGAACACTGTG came in with a sensor-assay potency score (higher = more potent) of 0.545.

Sequence TTAAAGACAGGAAATTTCTTGC had a sensor-assay potency score (higher = more potent) of -0.236.

TAGCAATTCACCCACACTGTTC: the sensor-assay potency score (higher = more potent) is -1.07.

Consider TTGAATCTTCAAATCGGTGAGT, for which the sensor-assay potency score (higher = more potent) turned out to be 0.0111.

ATATTGTTCCTTGTCAATCTGA came in with a sensor-assay potency score (higher = more potent) of 0.00946.

In turn, TTATCTCCTTCTTCTACCTGGC yielded a sensor-assay potency score (higher = more potent) of -0.0648.

On to TTAAAATCTACTATATTAGTGA, for which the sensor-assay potency score (higher = more potent) turned out to be 0.534.

TTGGTAAACACTCCTGCTGATA came in with a sensor-assay potency score (higher = more potent) of -1.11.

As for AATACTAATATGATTTAGCTTA, the sensor-assay potency score (higher = more potent) was -0.152.

TACTTTGTCTATATCCATGTGA: the sensor-assay potency score (higher = more potent) is 0.349.

As to TAGCGCAATGTTTTGATGCAGC, the sensor-assay potency score (higher = more potent) was -0.601.

The sequence TTAGAGAACACTGTGGGCTGGA yielded a sensor-assay potency score (higher = more potent) of 0.618.

With TGCCTTGTCAACATCCTCCTTA, the sensor-assay potency score (higher = more potent) came out at 0.465.

In the case of TTCATTGACTCCATTGTCGCCA, the sensor-assay potency score (higher = more potent) stood at 0.315.

Regarding AAATTCAACAGCATTGTCCAAG, the sensor-assay potency score (higher = more potent) is -0.656.

As to TAGAAAGTATTGTTTGCTCTTT, the sensor-assay potency score (higher = more potent) is -0.662.

In the case of TTAGCTATTGAAGAGCTTCTCT, the sensor-assay potency score (higher = more potent) stood at 0.445.

Sequence TGATTTGCTGCACTGGTCCAAA returned a sensor-assay potency score (higher = more potent) of -0.586.

On to TAATTCTTTCAGAAGAAGCTAC, for which the sensor-assay potency score (higher = more potent) was -0.0936.

In turn, TATTGTTCCTTGTCAATCTGAG registered a sensor-assay potency score (higher = more potent) of 0.207.

A further assay has as its target ALDH1A3. Described as above. To be noted: shRNA.
For the sequence TATCTTGGTGAACTTGACCTCC, the sensor-assay potency score (higher = more potent) amounted to 0.362.

With TCTTTTTATCACTTCTTCGATA, the sensor-assay potency score (higher = more potent) is -0.674.

TCATTGTTGATAAATATCTTGG yielded a sensor-assay potency score (higher = more potent) of -0.45.

As for TTTTGTCGAACTGCTTTTGATC, the sensor-assay potency score (higher = more potent) was -0.787.
